The results in this text go back to the supplement of paper PMC7156485.

± gives the standard deviation of the averaged measurements.

Details in all cases: concentration: 10 µM; 24 h
The subject of assay [1] is HCC1569. Put plainly: cell number relative to DMSO (% of DMSO); higher = more cells (less growth inhibition / toxicity). The method in brief: (§1)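 Cells were seeded at 800 per well in 384-well plates with RPMI containing 10% FBS; both HCC1569 and TDF lines were used. Compounds were added at 10 µM for 24 h at 37 °C, in triplicate, before fixation in 3.7% formaldehyde and staining with a rabbit anti-H1.0 antibody, an AlexaFluor 647 secondary and DAPI. H1.0 nuclear intensity or cell number is reported as percent of the plate control using the median of replicates, and HCC1569 values were smoothed for positional effects.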

Assay [2] deals with TDF. Described as above. The method in brief: as §1
Assay [3] has as its system TDF. In words: H1.0 immunofluorescence intensity relative to DMSO (% of DMSO); higher = stronger H1.0 induction, active = 120 or more. The method in brief: as §1
Assay [4] has as its system HCC1569. Put plainly: H1.0 immunofluorescence intensity relative to DMSO (% of DMSO); higher = stronger H1.0 induction, active = 140 or more. The method in brief: as §1
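Throughout, for H1.0 immunofluorescence intensity relative to DMSO: TDF is a line of transformed human dermal fibroblasts of mesenchymal origin.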
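Throughout, for cell number relative to DMSO: TDF denotes transformed human dermal fibroblasts of mesenchymal origin.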

As for `NC(CCC(=O)NC(CS)C(=O)NCC(=O)O)C(=O)O` (configuration not stated) [Glutathione], the cell number turned out to be 101 in assay [1] and 96.1 in assay [2]. Moreover, the H1.0 immunofluorescence intensity was 91 (inactive) in assay [3] and 93 (inactive) in assay [4].
Taken in the same sequence, the figures for `O=C(O)C=Cc1cc(Br)c(Br)c(Br)c1Br` [Casein Kinase II Inhibitor III, TBCA] were 98.7, 113, 92.9 (inactive) and 105 (inactive).
The like results for `COc1ccc2c(c1)c(CC(=O)Nc1ccc(NC(C)=O)cc1)c(C)n2C(=O)c1ccc(Cl)cc1` [N-(4-acetamidophenyl)indomethacinamide] were, in that order, 78.7, 70.1, 134 (active) and 149 (active).
For `CCCCNc1cc(C(=O)O)cc(S(N)(=O)=O)c1Oc1ccccc1` [Bumetanide], the results for the cell number in assay [1] and in assay [2] were 102.7 ± 0.95 and 105 ± 2, respectively. Also, the H1.0 immunofluorescence intensity is 96.4 (inactive) in assay [3] and 100 (inactive) in assay [4].
The like results for `CC(C)(C)n1nc(-c2ccc(Cl)cc2)c2c(N)ncnc21` were, in that order, 67.2, 107, 99.8 (inactive) and 182 (active).
Taken in the same sequence, the figures for `CN(C)C(=O)N=NC(=O)N(C)C` [N,N,N',N'-Tetramethylazodicarboxamide] were 94.8, 103, 91.5 (inactive) and 99.2 (inactive).
Take `O=C(O)COc1ccc(C(=O)c2cccs2)c(Cl)c1Cl` [[2,3-dichloro-4-(2-thienylcarbonyl)phenoxy]acetic acid]: the cell number in assay [1] worked out at 106; in assay [2] it was 99.8. For the same compound, the H1.0 immunofluorescence intensity in assay [3] is 95.1 (inactive); in assay [4], 109 (inactive).
Taken in the same sequence, the figures for `C1CNCCN1.COc1cc(C(O)CO)ccc1O.COc1cc(C(O)CO)ccc1O` (configuration not stated) [MHPG piperazine] were 100, 108, 106 (inactive) and 93.6 (inactive).
